40 compounds from PubChem BioAssay (Tox21) can be followed below.

Results filed as inconclusive are left out. Activity calls are given as the source filed them. The call rests on the fitted dose curve; in most records, active means well fitted cell-killing curve with a large enough effect in the repeat runs; inconclusive means weak or mixed curves; inactive means no such curve, though single readings can be large or run the other way.
On the % scale 0 is the no-effect control and ±100 the full control effect.

A short description of this experiment: qHTS assay to identify small molecule antagonists of the androgen receptor (AR) signaling pathway - cell viability counter screen (AID 743033; further: nearly all actives have a fitted effect of over 45% in size). Particulars: AR-bla HEK293 viability, CellTiter-Glo luminescence, 16 h; series mostly up to 58.5 µM; activity change, negative = cytotoxicity: at the top concentration. An excerpt: National Center for Advancing Translational Sciences [NCATS]
NIH Chemical Genomics Center [NCGC]
U.S. Environmental Protection Agency [EPA]
National Institutes of Environmental Health Sciences [NIEHS]
National Toxicology Program [NTP]
U.S. Food and Drug Administration [FDA]
Androgen receptor (AR), a nuclear hormone receptor, plays a critical role in AR-dependent prostate cancer and other androgen related diseases. Endocrine disrupting chemicals (EDCs) and their interactions with steroid hormone receptors like AR may cause disruption of normal endocrine function as well as interfere with metabolic homeostasis, reproduction, developmental and behavioral functions. To identify the compounds that inhibit AR signaling, GeneBLAzer AR-UAS-bla-GripTite cell line (Invitrogen, Carlsbad, CA, USA) containing a beta-lactamase reporter gene under control of an Upstream Activator Sequence (UAS) stably integrated into HEK293 cells was used to screen the Tox21 10K compound library. The cytotoxicity of the Tox21 compound library against the AR-bla cell line was tested in parallel by measuring the cell viability using CellTiter-Glo assay in the same wells.
Tox21 Assay Protocol Summary:
AR-bla cells were dispensed at 2,000 cells/5 uL of assay medium per well into black wall/clear-bottom 1536-well plates using a Multidrop Combi (ThermoFisher Scientific, Waltham, MA) dispenser. After the assay plates were incubated at a 37C and 5% CO2 for 4 hr, 23 nL of compounds dissolved in DMSO, positive controls or DMSO only was transferred to the assay plate by a Pintool station (Kalypsys, San Diego, CA), followed by addition of 1 uL of agonist (R1881) in culture medium using a Bioraptr Flying Reagent Dispenser (FRD) workstation (Beckman Coulter, Indianapolis, IN, USA). The plates were incubated at a 37C and 5% CO2 for 16 h. After 1 uL of LiveBLAzerTM B/G FRET substrate was added using a Bioraptr FRD, the plates were incubated at room temperature for 2 h and fluorescence intensity was measured by an Envision plate reader (PerkinElmer, Shelton, CT). For cell viability readout that measures cytotoxicity, 4 ul/well of CellTiter-Glo reagent was added into the assay plates using a Bioraptr FRD. After 30 min incubation at room temperature, the luminescence intensity in the plates was measured using a ViewLux (PerkinElmer) plate reader.
(qHTS replaces the single test concentration by a dilution series.)
Take `C=CC(=O)NC(C)(C)CS(=O)(=O)O`: the outcome was inactive.

As to `COc1ccc(O)cc1`, the outcome was inactive.

In the case of `O=C(OCc1ccccc1)c1ccccc1`, the result was inactive.

Consider `COc1ccc(C(=O)c2ccccc2)c(O)c1`, for which the compound was classed as inactive.

For `C[C@]12C=CC(=O)C=C1CC[C@@H]1[C@@H]2C(=O)C[C@@]2(C)[C@H]1CC[C@]2(O)C(=O)CO`, the result was inactive.

`C1CNCCN1`: the outcome was inactive.

For `Cn1cnc2c1c(=O)[nH]c(=O)n2C`, the “activity change, negative = cytotoxicity” value was 6.52% [at 27 µM] (inactive).

Turning to `CC(=O)c1ccc(S(=O)(=O)NC(=O)NC2CCCCC2)cc1`, the compound was classed as inactive.

As for `CCCCOCCOCCOC(C)=O`, the call was inactive.

On to `NC(=O)OCC(COC(N)=O)c1ccccc1`, for which the “activity change, negative = cytotoxicity” value is -1.15% (inactive).

For `CCN(CC)CCOC(=O)c1ccc(N)cc1`, the call was inactive.

Turning to `CCCCCCCCCCCCCC(=O)OC(C)C`, the compound was classed as inactive.

With `CCCCC/C(C=O)=C\c1ccccc1`, the result was inactive.

Consider `COc1ccccc1O`, for which the result was inactive.

Take `C=C(C)OC(C)=O`: the compound was classed as inactive.

In the case of `C[C@]12CC[C@@H]3c4ccc(O)cc4C[C@@H](CCCCCCCCCS(=O)CCCC(F)(F)C(F)(F)F)[C@H]3[C@@H]1CC[C@@H]2O` (stereo not given in full), the call was inactive.

Take `COC(=O)c1ccc(O)cc1`: the result was inactive.

`O=C(O)Cc1cccc2ccccc12`: the outcome was inactive.

In the case of `CCc1cc(C(N)=S)ccn1`, the result was inactive.

As for `OC[C@@H](O)[C@@H](O)[C@H](O)[C@H](O)CO`, the outcome was inactive.

Turning to `CC1=C(/C=C/C(C)=C/C=C/C(C)=C/C(=O)O)C(C)(C)CCC1`, the outcome was inactive.

Take `C#C[C@]1(O)CC[C@H]2[C@@H]3CCC4=CC(=O)CC[C@@H]4[C@H]3CC[C@@]21CC`: the outcome was inactive.

Turning to `COCCOCCOC`, the compound was called inactive.

Regarding `CC(=O)Oc1ccccc1C(=O)O`, the call was inactive.

Regarding `COCC(C)N` (stereo not given), the result was inactive.

Take `O=C1OC(c2ccc(O)cc2)(c2ccc(O)cc2)c2ccccc21`: the compound was called inactive.

For the compound `CC(C)Cc1ccc(C(C)C(=O)O)cc1` (stereo not given), the compound was called inactive.

With `N[C@@H](Cc1c[nH]c2ccc(O)cc12)C(=O)O`, the outcome was inactive.

Turning to `Cc1c(N(C)C)c(=O)n(-c2ccccc2)n1C`, the compound was classed as inactive.

For the compound `C=CCOC(=O)CC(C)C`, the result was inactive.

Turning to `CCCCCCCC(=O)OCC(O)CO` (stereo not given), the call was inactive.

Regarding `CC(C)(C)NCC(O)c1ccc(O)c(CO)c1` (stereo not given), the call was inactive.

With `CC(=O)/C=C/C1=C(C)CCCC1(C)C`, the compound was classed as inactive.

For the compound `CC(=O)OC/C=C(C)/C=C/C=C(C)/C=C/C1=C(C)CCCC1(C)C`, the “activity change, negative = cytotoxicity” value is -18.4% (inactive).

Regarding `O=C(O)CN(CC(=O)O)CC(=O)O`, the compound was classed as inactive.

As to `CCN1CCCC1=O`, the compound was classed as inactive.

Turning to `NCCNc1cccc2ccccc12`, the compound was called inactive.

On to `CCCCNC(=O)NS(=O)(=O)c1ccc(N)cc1`, for which the compound was classed as inactive.

For `CCOC(=O)C(C)(C)Oc1ccc(Cl)cc1`, the compound was classed as inactive.

As for `Nc1ccc(N=Nc2ccccc2)c(N)n1`, the outcome was inactive.
